Assay results reported in the supplement of paper PMC10849652.
Targets with a hit are over-represented here; the source holds about 8,800 in all. About 0.5% of all pairs of compound and target were hits.

compound: Cc1cn(-c2cc(NC(=O)c3ccc(C)c(Nc4nccc(-c5cccnc5)n4)c3)cc(C(F)(F)F)c2)cn1 [nilotinib]; assay: log2 fold change, soluble protein after heating vs DMSO (PISA); higher = thermal stabilisation; K562 lysate, 10 uM; active = over 0.2 and 3.5 SD of the protein, either way, in both replicates (recomputed)
Method in brief: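 Following dounce homogenisation of K562 pellets in PBS pH 7.4 with 1 mM MgCl2, crude extract at 1 mg/mL protein was incubated for 30 min with 10 μM compound. Aliquots were then heated for 3 min over 48°C-58°C and pooled, NP-40 was added to 0.5% at 4°C, and soluble protein was recovered as the supernatant at 21,000xg for 90 min. Channel-sum-equalised TMTpro 16plex LC-MS/MS quantified this protein. Each value, from duplicates, is a log-two fold change in thermal stability relative to solvent controls.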

Sequence of UniProt Q15906 (Q15906 whole entry, looked up): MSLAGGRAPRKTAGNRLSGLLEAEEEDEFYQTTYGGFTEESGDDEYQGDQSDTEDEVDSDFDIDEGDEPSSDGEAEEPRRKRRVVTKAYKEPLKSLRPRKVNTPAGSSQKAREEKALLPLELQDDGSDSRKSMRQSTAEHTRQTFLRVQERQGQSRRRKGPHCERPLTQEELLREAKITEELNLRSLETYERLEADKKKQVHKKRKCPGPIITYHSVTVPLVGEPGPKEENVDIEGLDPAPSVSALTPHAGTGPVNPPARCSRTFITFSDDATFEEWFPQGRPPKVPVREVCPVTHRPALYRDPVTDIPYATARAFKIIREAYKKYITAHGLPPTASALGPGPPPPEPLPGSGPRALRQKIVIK
Sequence of UniProt Q5SVZ6 (Q5SVZ6 whole entry, looked up): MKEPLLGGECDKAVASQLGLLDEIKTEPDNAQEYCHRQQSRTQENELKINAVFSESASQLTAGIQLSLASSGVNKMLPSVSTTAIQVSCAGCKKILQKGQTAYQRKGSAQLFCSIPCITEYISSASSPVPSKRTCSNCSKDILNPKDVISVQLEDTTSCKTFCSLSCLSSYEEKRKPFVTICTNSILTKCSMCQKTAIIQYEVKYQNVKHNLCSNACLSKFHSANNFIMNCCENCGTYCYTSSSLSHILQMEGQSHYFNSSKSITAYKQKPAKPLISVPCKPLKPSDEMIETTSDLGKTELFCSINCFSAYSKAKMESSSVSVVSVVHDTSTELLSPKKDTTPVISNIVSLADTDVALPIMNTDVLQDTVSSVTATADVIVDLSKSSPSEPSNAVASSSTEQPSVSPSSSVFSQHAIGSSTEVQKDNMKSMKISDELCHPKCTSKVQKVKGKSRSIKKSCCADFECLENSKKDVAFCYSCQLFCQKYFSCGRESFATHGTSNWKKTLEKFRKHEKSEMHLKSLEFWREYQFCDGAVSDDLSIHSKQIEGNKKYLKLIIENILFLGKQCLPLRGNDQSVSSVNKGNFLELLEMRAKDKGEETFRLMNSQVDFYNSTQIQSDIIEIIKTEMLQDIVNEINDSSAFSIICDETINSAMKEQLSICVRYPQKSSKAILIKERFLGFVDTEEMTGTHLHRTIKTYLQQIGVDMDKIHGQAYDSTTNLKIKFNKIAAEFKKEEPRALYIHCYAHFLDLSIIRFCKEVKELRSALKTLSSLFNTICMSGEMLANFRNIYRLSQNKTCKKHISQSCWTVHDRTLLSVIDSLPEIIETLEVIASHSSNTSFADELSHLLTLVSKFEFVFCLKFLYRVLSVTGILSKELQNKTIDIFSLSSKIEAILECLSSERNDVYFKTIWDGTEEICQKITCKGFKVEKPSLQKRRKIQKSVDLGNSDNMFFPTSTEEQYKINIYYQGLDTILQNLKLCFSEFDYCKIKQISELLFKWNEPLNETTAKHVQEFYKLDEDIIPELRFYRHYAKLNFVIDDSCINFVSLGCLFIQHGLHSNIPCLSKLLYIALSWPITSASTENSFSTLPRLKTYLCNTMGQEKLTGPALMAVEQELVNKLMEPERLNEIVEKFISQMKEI
Sequence of UniProt Q86UK7 (Q86UK7 whole entry, looked up): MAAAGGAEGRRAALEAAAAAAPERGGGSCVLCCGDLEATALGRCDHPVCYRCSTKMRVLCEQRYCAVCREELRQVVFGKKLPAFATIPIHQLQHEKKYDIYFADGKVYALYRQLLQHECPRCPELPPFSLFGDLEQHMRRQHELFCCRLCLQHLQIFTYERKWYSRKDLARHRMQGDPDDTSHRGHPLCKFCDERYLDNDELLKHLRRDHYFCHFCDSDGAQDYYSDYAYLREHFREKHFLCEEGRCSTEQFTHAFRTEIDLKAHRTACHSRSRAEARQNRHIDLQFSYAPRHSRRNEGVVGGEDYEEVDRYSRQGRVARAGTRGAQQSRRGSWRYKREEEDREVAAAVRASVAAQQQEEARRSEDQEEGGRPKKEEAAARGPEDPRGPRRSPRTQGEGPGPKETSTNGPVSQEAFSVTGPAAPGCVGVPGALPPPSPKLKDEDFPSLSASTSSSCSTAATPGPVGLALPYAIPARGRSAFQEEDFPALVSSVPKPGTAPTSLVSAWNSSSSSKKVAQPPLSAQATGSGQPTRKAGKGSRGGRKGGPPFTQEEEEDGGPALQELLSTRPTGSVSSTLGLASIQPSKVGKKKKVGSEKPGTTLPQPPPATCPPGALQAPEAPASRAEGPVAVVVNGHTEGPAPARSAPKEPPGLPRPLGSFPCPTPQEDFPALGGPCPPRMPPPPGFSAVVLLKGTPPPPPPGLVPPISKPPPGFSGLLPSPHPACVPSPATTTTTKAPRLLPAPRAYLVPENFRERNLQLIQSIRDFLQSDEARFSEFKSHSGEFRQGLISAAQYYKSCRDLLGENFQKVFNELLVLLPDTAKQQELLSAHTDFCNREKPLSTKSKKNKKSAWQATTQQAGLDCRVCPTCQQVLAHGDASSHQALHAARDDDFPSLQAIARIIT
Sequence of UniProt Q9NUA8 (Q9NUA8 whole entry, looked up): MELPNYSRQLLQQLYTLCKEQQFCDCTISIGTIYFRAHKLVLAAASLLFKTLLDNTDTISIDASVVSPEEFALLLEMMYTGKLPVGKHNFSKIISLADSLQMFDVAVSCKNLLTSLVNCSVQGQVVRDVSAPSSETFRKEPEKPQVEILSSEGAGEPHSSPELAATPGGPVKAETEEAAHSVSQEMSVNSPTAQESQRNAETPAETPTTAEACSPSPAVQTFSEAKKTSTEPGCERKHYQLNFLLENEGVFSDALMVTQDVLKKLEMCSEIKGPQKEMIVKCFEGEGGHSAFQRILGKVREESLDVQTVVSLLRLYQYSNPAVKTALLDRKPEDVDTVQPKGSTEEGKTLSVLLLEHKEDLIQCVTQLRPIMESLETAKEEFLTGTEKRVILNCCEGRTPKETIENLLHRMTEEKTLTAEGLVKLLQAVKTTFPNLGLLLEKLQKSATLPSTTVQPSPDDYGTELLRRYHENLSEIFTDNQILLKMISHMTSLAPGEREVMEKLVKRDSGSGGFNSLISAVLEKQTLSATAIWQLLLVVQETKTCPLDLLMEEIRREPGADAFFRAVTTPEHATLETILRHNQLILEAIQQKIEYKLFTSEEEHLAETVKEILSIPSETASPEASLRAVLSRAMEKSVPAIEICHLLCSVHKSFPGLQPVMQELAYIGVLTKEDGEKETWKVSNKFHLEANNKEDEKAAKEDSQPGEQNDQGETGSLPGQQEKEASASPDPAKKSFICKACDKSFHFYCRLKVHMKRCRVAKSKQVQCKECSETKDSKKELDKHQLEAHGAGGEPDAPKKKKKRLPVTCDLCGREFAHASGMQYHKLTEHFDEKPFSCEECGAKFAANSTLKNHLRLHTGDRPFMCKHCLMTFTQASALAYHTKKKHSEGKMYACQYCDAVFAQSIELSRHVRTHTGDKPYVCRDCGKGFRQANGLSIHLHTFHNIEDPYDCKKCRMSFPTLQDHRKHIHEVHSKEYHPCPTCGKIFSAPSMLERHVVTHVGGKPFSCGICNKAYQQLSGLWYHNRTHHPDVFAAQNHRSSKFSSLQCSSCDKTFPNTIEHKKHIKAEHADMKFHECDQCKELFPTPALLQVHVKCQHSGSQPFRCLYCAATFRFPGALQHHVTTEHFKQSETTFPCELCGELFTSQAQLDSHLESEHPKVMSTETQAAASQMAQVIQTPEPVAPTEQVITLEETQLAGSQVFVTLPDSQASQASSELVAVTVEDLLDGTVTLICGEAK
Sequence of UniProt Q86Y07 (Q86Y07 whole entry, looked up): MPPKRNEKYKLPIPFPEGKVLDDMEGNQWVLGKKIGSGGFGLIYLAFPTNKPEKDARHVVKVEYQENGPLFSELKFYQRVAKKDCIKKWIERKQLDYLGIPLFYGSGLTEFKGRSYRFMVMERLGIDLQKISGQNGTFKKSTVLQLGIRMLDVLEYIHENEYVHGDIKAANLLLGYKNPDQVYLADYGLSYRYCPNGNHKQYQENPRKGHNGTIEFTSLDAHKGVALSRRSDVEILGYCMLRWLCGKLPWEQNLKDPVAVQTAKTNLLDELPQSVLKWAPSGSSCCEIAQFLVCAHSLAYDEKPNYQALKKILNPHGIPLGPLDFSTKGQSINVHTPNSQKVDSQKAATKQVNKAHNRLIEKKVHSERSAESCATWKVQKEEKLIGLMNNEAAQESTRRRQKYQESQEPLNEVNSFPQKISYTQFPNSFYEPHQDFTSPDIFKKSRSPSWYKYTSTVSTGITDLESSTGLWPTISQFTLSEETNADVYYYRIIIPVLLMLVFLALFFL
Sequence of UniProt A4D1P6 (A4D1P6 whole entry, looked up): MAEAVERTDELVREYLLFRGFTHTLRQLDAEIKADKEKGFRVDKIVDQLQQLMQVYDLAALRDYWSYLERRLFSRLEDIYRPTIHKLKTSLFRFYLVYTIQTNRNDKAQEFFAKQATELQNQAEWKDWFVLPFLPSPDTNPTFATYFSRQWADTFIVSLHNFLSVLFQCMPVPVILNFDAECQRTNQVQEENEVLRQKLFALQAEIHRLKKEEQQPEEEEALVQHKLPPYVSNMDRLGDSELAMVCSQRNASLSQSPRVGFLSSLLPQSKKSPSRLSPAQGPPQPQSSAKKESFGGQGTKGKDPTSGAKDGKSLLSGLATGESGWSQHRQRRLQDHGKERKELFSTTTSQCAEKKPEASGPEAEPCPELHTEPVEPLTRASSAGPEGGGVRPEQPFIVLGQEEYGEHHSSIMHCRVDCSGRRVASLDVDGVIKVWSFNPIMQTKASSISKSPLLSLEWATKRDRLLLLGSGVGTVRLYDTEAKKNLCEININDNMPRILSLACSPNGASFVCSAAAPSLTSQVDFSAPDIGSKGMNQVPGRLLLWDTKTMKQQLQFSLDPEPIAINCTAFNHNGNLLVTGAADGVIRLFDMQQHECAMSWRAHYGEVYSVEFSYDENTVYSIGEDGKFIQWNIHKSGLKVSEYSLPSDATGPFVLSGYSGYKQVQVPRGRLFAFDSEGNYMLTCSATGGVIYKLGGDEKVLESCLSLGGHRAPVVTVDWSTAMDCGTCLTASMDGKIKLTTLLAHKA

log2 fold change, inactive:
ZDHHC17 (UniProt Q8IUH5) -0.164, VPS72 (UniProt Q15906) 0.029, ZNF609 (UniProt O15014) -0.14, UQCRC2 (UniProt P22695) 0.034, UPF3B (UniProt Q9BZI7) -0.016, VRK2 (UniProt Q86Y07) 0.048, ZNF598 isoform 3 (UniProt Q86UK7) -0.004, ZMYM1 (UniProt Q5SVZ6) 0.023, VARS (UniProt P26640) -0.012, VAC14 (UniProt Q08AM6) -0.014, VASP (UniProt P50552) -0.025, ZHX1 (UniProt Q9UKY1) 0.011, VPS54 (UniProt Q9P1Q0) 0.013, WDR91 (UniProt A4D1P6) -0.051, ZBTB40 (UniProt Q9NUA8) -0.076, YES1 (UniProt P07947) 0.043, WDR77 (UniProt Q9BQA1) 0.056, ZDHHC18 (UniProt Q9NUE0) 0.067, ZC2HC1A (UniProt Q96GY0) 0, VPS35L (UniProt Q7Z3J2) -0.019, VPS11 (UniProt Q9H270) -0.007, VPS13C (UniProt Q709C8) 0.138, ZMYM4 (UniProt Q5VZL5) -0.016, USP10 isoform 2 (UniProt Q14694) -0.022
